Here are results for 13 molecules from PubChem BioAssay (Tox21).

A number with no mark means an inactive call. Inconclusive results are not listed. Activity calls are given as the source filed them. Unless noted, calls follow the shape of the dose curve; as a rule, active = well fitted curve in the direction sought with a large enough effect in the repeat runs; inconclusive = weak or mixed curves; inactive = no such curve, though single readings can be large; an effect the other way counts as inactive or inconclusive.

Assay [1] is described as follows: qHTS assay to test for compound auto fluorescence at 535 nm (green) in HEK293 cells (AID 720680). Background: qHTS replaces the single test concentration by a dilution series.
Assay [2] in a line: qHTS assay to test for compound auto fluorescence at 460 nm (blue) in HEK293 cell free culture (AID 720681). Summed up:
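Test compounds were pinned into cell-free culture medium (DMEM with 10% FBS) and fluorescence was read directly at Ex/Em 405/460 nm. Signals were expressed as fluorescence equivalents of triamterene, with DMSO vehicle as control.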

A short description of assay [3]: qHTS assay to test for compound auto fluorescence at 535 nm (green) in HEK293 cell free culture (AID 720682). The gist of the method: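 Steps: dispense DMEM/10% FBS into empty wells; pin in compound or DMSO; measure fluorescence at 485/535 nm. Values are fluorescein equivalents.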
Assay [4] is described as follows: qHTS assay to test for compound auto fluorescence at 590 nm (red) in HEK293 cell free culture (AID 720683). The gist of the method:
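Tox21 10K library compounds were pinned into cell-free DMEM with 10% FBS and fluorescence was read at excitation 540 nm. Activity is expressed as Rose Bengal sodium equivalency.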

The nature of assay [5]: qHTS assay to test for compound auto fluorescence at 590 nm (red) in HepG2 cell free culture (AID 720684). Summed up: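 Measured in medium alone (MEM containing 10% FBS) following pintool addition of compound; emission at 590 nm with 540 nm excitation, referenced to Rose Bengal sodium.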
Assay [6] in a line: qHTS assay to test for compound auto fluorescence at 460 nm (blue) in HepG2 cell free culture (AID 720685). The gist of the method: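 Compound (23 nL) or DMSO pinned into cell-free MEM with 10% FBS; blue fluorescence read at 405/460 nm excitation/emission, expressed as auto-fluorescence equivalency to triamterene.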
A short description of assay [7]: qHTS assay to test for compound auto fluorescence at 535 nm (green) in HepG2 cell free culture (AID 720686).
Assay [8] in a line: qHTS assay to test for compound auto fluorescence at 460 nm (blue) in HepG2 cells (AID 720687). The gist of the method:
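Cells (2,000/well in MEM with 10% FBS) attached overnight at 37 C, then were exposed to compound or DMSO for 1 hr at 37 C, 5% CO2. Fluorescence read at Ex/Em 405/460 nm, expressed as triamterene-equivalent signal.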

Assay [9] has as its target Glucocorticoid receptor (Homo sapiens) (UniProt P04150). Nature of the assay: qHTS assay to identify small molecule agonists of the glucocorticoid receptor (GR) signaling pathway (AID 720691; active = well fitted activation curve with a large enough effect in the signal ratio in the repeat runs, not every such curve was filed as active; the % refers to the signal ratio). The gist of the method:
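Reporter read-out: fluorescence intensity following 2 h room-temperature LiveBLAzer B/G FRET substrate loading. Prior step: GR-bla HeLa cells held 4 h, then treated 18 h at 37 C.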

The target is the same in assay [10]. The assay is described as follows: qHTS assay to identify small molecule antagonists of the glucocorticoid receptor (GR) signaling pathway (AID 720692; active = well fitted inhibition curve with a large enough effect in the signal ratio in the repeat runs, not every such curve was filed as active; the % refers to the signal ratio). The gist of the method:
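Dexamethasone (5 nM final) stimulated a stably integrated GRE-beta-lactamase reporter in HeLa cells during 18 h co-incubation with compounds; signal was quantified as fluorescence intensity of B/G FRET substrate after 2 h.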

The nature of assay [11]: qHTS assay for identifying genotoxic compounds that show differential cytotoxicity against isogenic chicken DT40 cell lines with known DNA damage response pathways - wild type cell line (AID 743012). Also: nearly all actives have a fitted effect of over 60% in size. Also: potency is read from the fitted curve at half-maximal effect. Summed up: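 Using parental DT40 (300 cells/well), compounds delivered in DMSO incubate 40 h at 37 C/5% CO2. CellTiter-Glo reagent then stands 30 min at room temperature, and luminescence gives cell viability.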

Assay [12] is described as follows: qHTS assay for identifying genotoxic compounds that show differential cytotoxicity against isogenic chicken DT40 cell lines with known DNA damage response pathways - Rev3 mutant cell line (AID 743014). Also: nearly all actives have a fitted effect of over 55% in size. Also: potency is read from the fitted curve at half-maximal effect.
Assay [13] can be described thus: qHTS assay for identifying genotoxic compounds that show differential cytotoxicity against isogenic chicken DT40 cell lines with known DNA damage response pathways - Rad54/Ku70 mutant cell line (AID 743015). Also: nearly all actives have a fitted effect of over 60% in size. Also: potency is read from the fitted curve at half-maximal effect.
The nature of assay [14]: qHTS assay to identify small molecule antagonists of the androgen receptor (AR) signaling pathway using the MDA cell line - cell viability counter screen (AID 743041; also: nearly all actives have a fitted effect of over 45% in size). Summed up: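 Viability counter screen run alongside the AR antagonist reporter: cells seeded 5 h before compound, R1881 added, 16 h incubation at 37C without CO2, fluorescent CellTiter-Fluor signal quantified.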

A short description of assay [15]: qHTS assay to identify small molecule antagonists of the thyroid receptor (TR) signaling pathway - cell viability counter screen (AID 743064). Also: nearly all actives have a fitted effect of over 50% in size. Also: potency is read from the fitted curve at half-maximal effect. The gist of the method: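 Plate GH3.TRE-Luc cells; incubate 4 h at 37 °C; add compound, then T3 to 1 nM final; incubate 23.5 h; add CellTiter-Fluor; incubate 30 min at 37 °C, 5% CO2; read fluorescence.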
Assay [16] in a line: qHTS assay to identify small molecule antagonists of the glucocorticoid receptor (GR) signaling pathway - cell viability counter screen (AID 720693). Also: nearly all actives have a fitted effect of over 55% in size.
Assay [17] can be described thus: qHTS assay to identify small molecule antagonists of the androgen receptor (AR) signaling pathway - cell viability counter screen (AID 743033; also: nearly all actives have a fitted effect of over 45% in size).
Assay [18] deals with Androgen receptor (Homo sapiens) (UniProt P10275). The assay is described as follows: qHTS assay to identify small molecule agonists of the androgen receptor (AR) signaling pathway using the MDA cell line (AID 743040; also: nearly all actives have a fitted effect of over 20% in size). Summed up: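 Luminescence from ONE-Glo, read after 30 min at room temperature, reflects MMTV-driven luciferase in MDA-kb2 cells (AR- and GR-responsive). Treatment lasted 16 h at 37C, 0% CO2.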
Chain of Androgen receptor (Homo sapiens) (P10275 whole entry, looked up): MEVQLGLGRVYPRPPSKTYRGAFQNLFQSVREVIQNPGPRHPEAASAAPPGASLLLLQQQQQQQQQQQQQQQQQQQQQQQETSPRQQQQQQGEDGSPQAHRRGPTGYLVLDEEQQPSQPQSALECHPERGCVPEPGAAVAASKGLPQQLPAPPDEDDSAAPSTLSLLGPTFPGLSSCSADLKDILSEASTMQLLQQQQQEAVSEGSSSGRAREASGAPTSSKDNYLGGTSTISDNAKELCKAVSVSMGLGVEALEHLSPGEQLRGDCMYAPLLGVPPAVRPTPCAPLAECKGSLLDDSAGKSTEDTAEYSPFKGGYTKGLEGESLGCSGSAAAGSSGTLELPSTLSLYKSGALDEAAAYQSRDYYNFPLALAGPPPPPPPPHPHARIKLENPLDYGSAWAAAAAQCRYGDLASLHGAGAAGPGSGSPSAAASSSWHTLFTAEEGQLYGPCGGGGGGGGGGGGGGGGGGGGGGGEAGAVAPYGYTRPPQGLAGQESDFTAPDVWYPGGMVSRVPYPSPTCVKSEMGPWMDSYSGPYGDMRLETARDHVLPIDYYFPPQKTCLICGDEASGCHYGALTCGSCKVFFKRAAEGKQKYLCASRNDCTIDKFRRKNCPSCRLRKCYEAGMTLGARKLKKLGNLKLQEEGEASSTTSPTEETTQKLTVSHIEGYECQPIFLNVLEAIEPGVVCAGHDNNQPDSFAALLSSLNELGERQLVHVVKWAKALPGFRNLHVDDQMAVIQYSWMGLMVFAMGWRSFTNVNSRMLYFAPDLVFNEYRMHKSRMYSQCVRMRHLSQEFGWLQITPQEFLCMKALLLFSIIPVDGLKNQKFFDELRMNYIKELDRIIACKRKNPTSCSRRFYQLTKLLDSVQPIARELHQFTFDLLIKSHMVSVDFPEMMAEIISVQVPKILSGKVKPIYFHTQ

The target is the same in assay [19]. The assay is described as follows: qHTS assay to identify small molecule antagonists of the androgen receptor (AR) signaling pathway using the MDA cell line (AID 743042; also: nearly all actives have a fitted effect of over 55% in size). The gist of the method:
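MDA-kb2 cells (human breast carcinoma, stably carrying an MMTV-luciferase reporter responsive to AR and GR) were plated at 3,000 cells/well and preincubated 5 hr at 37C, then given compound plus R1881 agonist for 16 h. ONE-Glo luminescence was read.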

Assay [20] shares this target. Nature of the assay: qHTS assay to identify small molecule antagonists of the androgen receptor (AR) signaling pathway (AID 743035; active = well fitted inhibition curve with a large enough effect in the signal ratio in the repeat runs, not every such curve was filed as active; the % refers to the signal ratio; also: potency is read from the fitted curve at half-maximal effect). The gist of the method:
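Using qHTS, AR-UAS-bla GripTite HEK293 cells received compound, then R1881, and were cultured 16 h at 37C/5% CO2 before a 2 h room-temperature LiveBLAzer B/G FRET substrate step and fluorescence measurement.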
% is scaled to controls: 0 for no effect and ±100 for the full control effect.

Chain of Glucocorticoid receptor (Homo sapiens) (P04150 whole entry, looked up): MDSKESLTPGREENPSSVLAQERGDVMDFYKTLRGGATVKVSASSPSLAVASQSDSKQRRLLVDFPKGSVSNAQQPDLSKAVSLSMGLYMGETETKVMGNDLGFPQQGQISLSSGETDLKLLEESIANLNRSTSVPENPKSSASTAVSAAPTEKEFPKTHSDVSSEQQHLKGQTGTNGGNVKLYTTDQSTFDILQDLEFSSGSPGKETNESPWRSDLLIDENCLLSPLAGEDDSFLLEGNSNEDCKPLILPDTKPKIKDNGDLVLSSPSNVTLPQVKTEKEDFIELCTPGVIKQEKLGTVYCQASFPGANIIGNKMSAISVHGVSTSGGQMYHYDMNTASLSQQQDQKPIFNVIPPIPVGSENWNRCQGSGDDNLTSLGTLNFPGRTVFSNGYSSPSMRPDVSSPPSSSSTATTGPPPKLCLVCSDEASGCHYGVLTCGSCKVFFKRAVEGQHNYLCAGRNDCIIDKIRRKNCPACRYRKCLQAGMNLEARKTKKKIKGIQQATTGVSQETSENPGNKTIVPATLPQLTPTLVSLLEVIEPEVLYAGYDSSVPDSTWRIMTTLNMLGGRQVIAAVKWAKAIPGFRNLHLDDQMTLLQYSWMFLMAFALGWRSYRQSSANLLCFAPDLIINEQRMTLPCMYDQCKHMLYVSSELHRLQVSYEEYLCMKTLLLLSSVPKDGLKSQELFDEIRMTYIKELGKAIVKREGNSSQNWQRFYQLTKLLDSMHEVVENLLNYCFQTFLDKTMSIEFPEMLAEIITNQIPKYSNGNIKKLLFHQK

Regarding `O=C(O)c1ccccc1Nc1cc(Cl)ccc1C(=O)O`, the result in assay [1], in [2], in assay [3], in assay [4], in assay [5] and in assay [6] was inactive. Also, the outcome in assay [7] and in [8] was inactive. The Potency entry in assay [9], in assay [10], in assay [11], in [12], in [13] and in [14] was “inactive” throughout. The Potency result in assay [15] was “inactive”.

Regarding `COc1ccc2nc(NC(=O)Nc3ccccc3)sc2c1`, the molecule was called inactive in [1], in assay [2], in assay [3], in [4], in [5] and in [6]. Moreover, the molecule was called inactive in assay [7], in assay [8], in assay [16] and in assay [17]. The Potency result in assay [9], in assay [14] and in [15] was “inactive” each time. Further, the Potency is 18.8 µM (active) in [11], 26.6 µM (active) in assay [12] and 16.8 µM (active) in [13].

In the case of `CCOC(=O)c1ccccc1O`, the call in [1], in [2], in assay [3], in assay [4], in assay [5] and in assay [6] was inactive. The molecule was called inactive in assay [7] and in assay [8]. Besides, the Potency result in [9], in assay [10], in assay [11], in [12], in assay [13] and in assay [14] was “inactive” each time. Further, the Potency entry in [15] is “inactive”.

In the case of `CN1CCN(C2=Nc3ccccc3Oc3ccc(Cl)cc32)CC1`, the fluorescence, % of fluorescein in [1] was 0.0654% [at 18.6 µM]. The fluorescence, % of fluorescent control was 0.0139% [at 18.6 µM] in [2], 0.0885% [at 18.6 µM] in assay [4], -0.0109% [at 18.6 µM] in assay [6] and 0.0039% [at 18.6 µM] in assay [8]. Also, the activity change in assay [3] is -0.0046% [at 18.6 µM]. Further, the fluorescence, % of Rose Bengal in assay [5] was -0.256% [at 18.6 µM]. Further, in [7], the fluorescence, % of fluorescein control is 0.0479% [at 18.6 µM]. The Potency entry in assay [9] and in assay [14] was “inactive” each time. For the same molecule, in assay [11], the Potency is 12.7 µM (active). Moreover, the molecule was called inactive in assay [17].

As for `COc1ccccc1OCC(O)COC(N)=O` (stereo not given), the fluorescence, % of fluorescein in assay [1] is -0.023% [at 18.6 µM]. Further, the fluorescence, % of fluorescent control was 0.143% [at 18.6 µM] in assay [2], -0.113% [at 18.6 µM] in assay [4], 0.0993% [at 18.6 µM] in assay [6] and 0.0352% [at 18.6 µM] in [8]. In addition, the activity change in [3] is 0.0183% [at 18.6 µM]. Also, the fluorescence, % of Rose Bengal in [5] is 0.679% [at 18.6 µM]. In [7], the fluorescence, % of fluorescein control is -0.0199% [at 18.6 µM]. The Potency result in assay [9], in [11], in [12], in assay [13] and in assay [15] was “inactive” throughout. Further, the molecule was called inactive in assay [16].

With `CCCCOc1cc(C(=O)NCCN(CC)CC)c2ccccc2n1`, the fluorescence, % of fluorescein in assay [1] is 0.0154% [at 18.6 µM]. Further, the fluorescence, % of fluorescent control in [2] is 0.0819% [at 18.6 µM]; in assay [4] it was -0.187% [at 18.6 µM]; in [6], 0.0544% [at 18.6 µM]; in assay [8] it was -0.0681% [at 18.6 µM]. The activity change in [3] is -0.0175% [at 18.6 µM]. Also, in assay [5], the fluorescence, % of Rose Bengal was 0.52% [at 18.6 µM]. The fluorescence, % of fluorescein control in assay [7] is -0.0334% [at 18.6 µM]. Besides, the Potency result in assay [9] and in assay [14] was “inactive” in each case. The molecule was called inactive in [16] and in assay [17]. The Potency in assay [11] is 11.4 µM (active); in assay [12], 5.07 µM (active); in assay [13], 10.1 µM (active); in assay [15], 11.4 µM (active).

As to `COc1nc(C)nc(NC(=O)NS(=O)(=O)c2ccccc2OCCCl)n1`, the outcome in [1], in assay [2], in assay [3], in assay [4], in [5] and in [6] was inactive. Moreover, the result in assay [7], in assay [8], in assay [16] and in [17] was inactive. Moreover, the Potency entry in [10], in assay [11], in assay [12], in assay [13], in assay [14] and in [15] was “inactive” each time.

Regarding `CC1=C2[C@H](/C=C(\C)C(=O)O)CC[C@@H](C)[C@H]2CC1`, the molecule was called inactive in assay [1], in assay [2], in assay [3], in assay [4], in [5] and in assay [6]. For the same molecule, the outcome in assay [7], in assay [8], in assay [16], in [17] and in assay [19] was inactive. Further, the Potency entry in [10], in [11], in assay [12], in assay [13], in assay [18] and in [14] was “inactive” in each case. In addition, the Potency entry in assay [15] was “inactive”.

With `OCCN(CCO)c1ccccc1`, the molecule was called inactive in [1], in [2], in [3], in [4], in assay [5] and in assay [6]. For the same molecule, the outcome in assay [7], in assay [8], in [16], in assay [17] and in assay [19] was inactive. Further, the Potency entry in assay [10], in assay [11], in [12], in assay [13], in assay [20] and in [18] was “inactive” throughout. In [15], the Potency result is “inactive”.

For `CC(C)C[C@H](NC(=O)OCC1c2ccccc2-c2ccccc21)C(=O)O`, the result in [1], in [2], in assay [3], in assay [4], in assay [5] and in [6] was inactive. For the same molecule, the call in [7], in [8] and in assay [16] was inactive. The Potency result in assay [10], in [11], in [12], in assay [13], in [14] and in [15] was “inactive” throughout.

Turning to `Oc1ccccc1C=NCc1ccccc1`, the molecule was classed as inactive in assay [1], in [2], in [3], in assay [4], in assay [5] and in assay [6]. The molecule was called inactive in assay [7], in assay [8], in assay [16] and in assay [17]. Moreover, the Potency result in [10], in assay [12], in [14] and in assay [15] was “inactive” throughout.

Regarding `Cc1nc(-c2ccccn2)ncc1C(=O)Nn1cc(C)c2cc(F)ccc21`, the molecule was called inactive in [1], in [2], in assay [3], in assay [4], in assay [5] and in assay [6]. In addition, the molecule was called inactive in assay [7] and in assay [8]. The Potency result in [10], in assay [18], in [14] and in assay [15] was “inactive” each time. The Potency in assay [11] was 61.1 µM (active); in assay [12], 61.1 µM (active); in assay [13], 30.6 µM (active); in assay [20] it was 49 µM (active).

For `CCC(=O)Nc1ccc(O)cc1`, the molecule was classed as inactive in assay [1], in [2], in assay [3], in assay [4], in [5] and in assay [6]. Besides, the molecule was classed as inactive in [7], in [8] and in assay [17]. Also, the Potency entry in [10], in assay [11], in assay [12], in assay [13], in [14] and in assay [15] was “inactive” each time.
